High-throughput results from PubChem.
FLuc counter = qHTS profiling assay for firefly luciferase inhibitor/activator using purifed enzyme and Km concentrations of substrates (counterscreen for miR-21 project); 6.9% of 360,000 active; AID 588342, 2011; purified FLuc, Km substrates, luminescence inhibition; Potency, µM (doses to about 57.5 µM), inactives show top-dose activity change, negative = inhibition, actives largely listed as inhibitors;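 also: plate controls were vehicle for no effect and reference inhibitor for full effect; nearly all actives have a fitted effect of over 55% in size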
Target sequence (P08659 whole entry, looked up): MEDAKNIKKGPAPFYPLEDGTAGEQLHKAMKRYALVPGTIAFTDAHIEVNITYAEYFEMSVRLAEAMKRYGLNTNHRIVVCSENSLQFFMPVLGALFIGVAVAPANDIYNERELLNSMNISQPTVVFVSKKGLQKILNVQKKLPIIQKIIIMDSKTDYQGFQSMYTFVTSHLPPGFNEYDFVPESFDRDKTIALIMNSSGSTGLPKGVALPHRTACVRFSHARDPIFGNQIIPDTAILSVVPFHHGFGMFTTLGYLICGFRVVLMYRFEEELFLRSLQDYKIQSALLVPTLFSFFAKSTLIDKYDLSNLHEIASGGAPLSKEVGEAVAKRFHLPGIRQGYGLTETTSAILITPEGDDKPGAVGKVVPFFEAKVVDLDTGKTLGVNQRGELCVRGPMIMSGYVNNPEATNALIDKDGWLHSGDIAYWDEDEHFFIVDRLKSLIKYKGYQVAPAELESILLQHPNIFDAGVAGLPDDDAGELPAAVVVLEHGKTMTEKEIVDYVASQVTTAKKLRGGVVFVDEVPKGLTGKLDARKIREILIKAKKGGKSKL
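Purified P. pyralis luciferase, 10 nM final, with Km-level 10 uM D-luciferin and 10 uM ATP in 50 mM Tris acetate pH 7.5, 10 mM Mg acetate, 0.01% Tween-20, 0.05% BSA; 6-point qHTS titration about 60 µM downward; luminescence read.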
ELG1 genotoxic = qHTS screen for small molecules that induce genotoxicity in human embryonic kidney (HEK293T) cells expressing luciferase-tagged ELG1. Potency, µM (titrated, usually from 46 µM), for inactives: at the highest dose activity change, positive = activation, actives largely listed as activators. AID 504466, 2011. HEK293T ELG1-luciferase reporter, luminescence, 16 h. 1.3% of 330,000 active; also: % of control where 0% means no effect; nearly all actives have a fitted effect of over 60% in size
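After overnight (16 hr) compound treatment at 37 °C, ELG1-luciferase HEK293T cells were lysed with ONE-Glo; luminescence quantified 30 min later at room temperature.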
ELG1 DNA repair = qHTS screen for small molecules that inhibit ELG1-dependent DNA repair in human embryonic kidney (HEK293T) cells expressing luciferase-tagged ELG1 | HEK293T ELG1-luciferase reporter, luminescence, 16 h; DNA damage induced by 5-fluorouridine | Potency, µM (doses to about 46.1 µM), inactives show at the highest dose activity change, negative = inhibition, actives largely listed as inhibitors | 2.3% of 330,000 active; also: % is scaled to controls: 0 for no effect and ±100 for the full control effect; nearly all actives have a fitted effect of over 55% in size
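Quantitative HTS, concentration-response format. 2,000 cells/well co-treated with 5-fluorouridine and compound, 16 hr in 5% CO2 at 37 °C; ONE-Glo luminescence read after 30 min.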
NPC1 prom act = qHTS Assay for NPC1 Promoter Activators. Huh7 NPC1 promoter luciferase reporter, 24 h. Potency, µM (doses to about 9.22 µM), without a hit: at the top dose activation, actives largely listed as activators. 2.4% of 320,000 active. AID 485313, 2010; also: % of control where 0% means no effect; nearly all actives have a fitted effect of over 60% in size
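Luminescence read-out of NPC1 promoter-driven luciferase in stably transfected Huh7 cells; compounds delivered in DMSO and left 24 h at 37C, 5% CO2, qHTS titration format.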
SMN2 splice enh = qHTS Assay for Enhancers of SMN2 Splice Variant Expression | HEK293 SMN2-luciferase splicing reporter, luminescence, 30-36 h | Potency, µM (highest dose often 46.1 µM), for inactives: top-dose activity change, positive = activation, actives largely listed as activators | 2.8% of 210,000 active | AID 1458, 2008; also: % of control where 0% means no effect; nearly all actives have a fitted effect of over 55% in size
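HEK293 cells carry an SMN2 minigene-luciferase reporter in which exon 7 inclusion puts luciferase in frame. Cells were seeded at 2000 cells/well, attached for 10-12 hours, then exposed to compounds for 30-36 hours at 37C before ONE-Glo luminescence.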
Rab9 prom act = qHTS Assay for Rab9 Promoter Activators; 2.8% of 320,000 active; Huh7 Rab9 promoter-luciferase reporter, luminescence, 24 h; Potency, µM (top dose mostly 9.22 µM), inactives show at the top dose activation, negative = inhibition, usual class: activators; also: % of control where 0% means no effect; nearly all actives have a fitted effect of over 60% in size
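Huh7 cells stably carrying Rab9 promoter–luciferase reporter, plated 1500 cells/well, compound added after 2 h and incubated 24 h at 37 °C; luciferase luminescence then read after 10 min with detection reagent.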
The depositor's hits bear a star; ? = inconclusive; . = not tested or not shown; [ ] = dose if it differs, or a comment. Only some compounds are listed: those with a hit (about 9.2% of all), similar ones and a draw of the others. Calls follow the shape of the dose curve; as a rule, active = well fitted curve in the direction sought with a large enough effect; inconclusive = small, poorly fitted or top-dose-only effect, or another doubt; inactive = no such curve, though single readings can be large; an effect the other way counts as inactive or inconclusive. Potency is read from the fitted curve at half-maximal effect.

SMILES | FLuc counter | ELG1 genotoxic | ELG1 DNA repair | NPC1 prom act | SMN2 splice enh | Rab9 prom act
Cc1ccc(CN(C(=O)Cn2nnc3ccccc32)C(C(=O)NCc2ccco2)c2ccc(C)o2)cc1 (stereo not given) | 2.4% | -8.3% | 23.1µM* | -3.0% | 19.0% | -1.9%
Cc1cc(C)c2nc(N3CCC(C(=O)N4CCN(C(=O)c5ccco5)CC4)CC3)sc2c1 | ? | -16.6% | 16.4µM* | 0.5% | -13.5% | -3.6%
O=C(/C=C/c1ccccc1)c1ccc2c3c(cccc13)CC2 | 12µM* | ? | ? | 16.2% | . | 1.2%
N#CC1=C(N)Oc2cc(N)ccc2C1c1cccc(F)c1 (stereo not given) | 2.0% | 1.5% | 2.91µM* | -31.7% | . | -27.2%
COc1ccc(-c2nc3ccccn3c2Cl)cc1 | 0.426µM* | 1.16µM* | ? | 3.16µM* | . | 0.794µM*
Cc1nc2ccc(NC(=O)c3ccc4ccccc4n3)cc2s1 | 6.01µM* | ? | ? | 2.82µM* | 35.5µM* | 3.55µM*
O=C(COC(=O)COc1ccc(Br)cc1)NC1CCCC1 | . | 5.8% | 6.9% | . | . | .
COc1ccc(S(=O)(=O)Nc2cccc(S(=O)(=O)N3CCCCC3)c2)cc1 | . | 2.5% | -3.5% | . | . | .
O=C(CN1C(=O)CC(c2ccccc2)S(=O)(=O)c2ccccc21)N1CCCC1 (stereo not given) | -7.4% | 0.5% | 4.8% | -0.7% | 0.6% | 0.6%
CC1=Nc2cc(C(=O)NCCc3ccccc3)ccc2Sc2c(C)ccc(C)c21 | -3.1% | . | . | . | -34.2% | .
CCOc1ccc(-c2cn3nc(CC(C)C)sc3n2)cc1 | 2.69µM* | . | . | . | 16.9% | .
O=C(Nc1ccccc1C(=O)NC1CC1)c1ccccc1F | . | 0.6% | 5.6% | . | . | .
Cc1ccc2c(cnn2C(=O)CCC(=O)NCc2cccc(Cl)c2)c1 | -1.7% | 3.7% | ? | 12.9% | . | 4.7%
Cc1ccc(NC(=O)c2ccc(NC(=O)C3CCCCC3C(=O)O)cc2)cc1 (stereo not given) | 16.9µM* | 10.7% | ? | -3.3% | . | -0.8%
CN(N)c1nc(C(F)(F)F)nc2ccccc12 | -1.8% | -12.5% | -25.4% | -2.9% | 8.9% | -6.3%
O=C1CCCC(C(C(=O)OCc2ccccc2)C(=O)OCc2ccccc2)C1 (stereo not given) | . | . | . | . | -3.3% | .
Cc1ccc2c(c1)C=CC(C#N)N2C(=O)c1ccccc1 (stereo not given) | -6.6% | 8.9% | 1.0% | -17.1% | 6.31µM* | -17.8%
COc1ccc(OC)c(NC(=O)c2nnn(Cc3ccccc3C)c2N)c1 | 1.8% | 7.9% | 11.2µM* | 1.1% | -30.3% | -9.2%
Cc1ccc(NC(=O)c2ccccc2NC(=O)c2cccs2)cc1 | ? | 3.6% | ? | -8.5% | . | 4.2%
CC(C)(C)c1ccc(Oc2ccc(NC(=O)c3cccs3)cn2)cc1 | ? | -8.9% | 6.51µM* | -13.9% | . | -24.3%
CCOC(=O)N1CCN(C(=S)Nc2ccc(C)cc2)CC1 | 0.4% | 0.6% | -0.1% | 0.3% | -7.7% | -3.0%
Cc1ccccc1-n1ncc2c1CC(C)(C)CC2NC(=O)C1CCC1 (stereo not given) | -10.5% | 10.4% | ? | -5.0% | . | -1.5%
COc1ccc(CNC(=O)COC(=O)c2ccc(F)c(S(=O)(=O)N3CCCCC3)c2)cc1OC | 3.8% | -3.0% | 2.2% | 0.6% | . | -5.4%
COc1ccc(-c2cc(C(F)F)n3ncc(C(=O)NCCCN4CCCC4=O)c3n2)cc1 | 0.5% | -11.3% | 6.51µM* | 3.3% | 3.1% | -1.7%
O=C(O)c1ccc2nc(-c3ccco3)c(-c3ccco3)nc2c1 | ? | -1.0% | 1.2% | -0.1% | -21.7% | -6.7%
SMILES | FLuc counter | ELG1 genotoxic | ELG1 DNA repair | NPC1 prom act | SMN2 splice enh | Rab9 prom act
Cn1c(Cc2ccccc2)nnc1SCC(=O)Nc1ccc(N2CCOCC2)cc1 | ? | 2.3% | ? | 9.1% | . | 4.8%
O=C(NCCc1ccccc1)c1ccc(-c2ccc(F)cc2)o1 | 21.3µM* | -0.1% | 11.7% | -6.0% | 4.9% | 0.7%
COC(c1ccccc1)c1nnc(CCC(=O)N2CCCCCCC2)o1 (stereo not given) | -4.4% | 0.6% | 8.5% | -3.7% | . | -2.1%
CCOC(=O)c1c(NC(=O)CN2CCOCC2)sc2c1CC(C)(C)OC2 | -0.1% | -7.8% | 8.2µM* | 9.1% | -2.5% | -1.4%
CSc1ccc(CNC(=O)c2cc3c(=O)n(Cc4ccco4)ccc3nc2C)cc1 | -1.6% | . | . | . | . | .
O=C(N1CCOCC1)C1(c2ccccc2)CCCCC1 | 1.8% | 0.8% | 16.8% | 0.4% | 31.6µM* | -10.5%
CCOc1ccc(C(=O)CCN2CCCCCC2)cc1 | -12.6% | 0.2% | -4.6% | -1.1% | 12.8% | -1.4%
COC(=O)c1cnn(-c2cc(Oc3ccccc3)ncn2)c1N | ? | ? | ? | ? | . | 2.51µM*
CCC(=O)N1CCc2cc(Br)cc(S(=O)(=O)CCC(=O)Nc3ccccc3C)c21 | -0.9% | . | . | . | 15.4% | .
Cc1cccc(OCCCC(=O)Nc2ccc(Br)cc2)c1 | -1.5% | 1.2% | -13.4% | 1.9% | 14.1% | -4.8%
COc1ccc(O)c(/C=N/Nc2nc(Nc3ccccc3)nc(-n3nc(C)cc3C)n2)c1 | 9.53µM* | -10.0% | 2.59µM* | 10.1% | -22.0% | -5.4%
Cc1nnc2sc(SCC(=O)Nc3nccs3)nn2c1=O | -12.2% | -0.1% | ? | 1.3% | 16.1% | -0.1%
COc1ccc(/C(N)=N/OC(=O)c2ccc3c(c2)OCO3)cc1 | 2.13µM* | ? | ? | ? | 11.2µM* | ?
Cc1ccc(NC(=O)CSc2nc(=O)n(CCCN3CCOCC3)c3c2CCCC3)c(C)c1 | -3.5% | 1.2% | 2.2% | -3.6% | . | -4.4%
CS(=O)(=O)Nc1cccc(C2=NN(C(=O)c3ccccc3)C(c3cccs3)C2)c1 (stereo not given) | -1.4% | -12.0% | ? | 1.4% | . | -0.7%
CCc1ccc(OCC(=O)Nc2ncn[nH]2)cc1 | 13.5µM* | ? | ? | ? | ? | 4.47µM*
CCCC(=O)NC(=S)Nc1ccc(N2CCN(C(=O)c3cccs3)CC2)cc1 | -5.1% | -14.9% | 16.4µM* | -1.8% | -6.3% | -11.0%
CC(OC(=O)c1ccc(F)cc1)C(=O)Nc1nc(-c2cccc([N+](=O)[O-])c2)cs1 (stereo not given) | 0.3% | -1.8% | ? | -2.8% | 10.3% | 1.1%
Cc1cccc(NC(=O)c2cc(NC(=O)C3CCCCC3C(=O)O)ccc2N2CCOCC2)c1 (stereo not given) | 21.3µM* | 0.1% | ? | 15.6% | . | 22.6%
CC/C(=N\Nc1nncc2ccccc12)c1ccc(F)cc1 | 12µM* | 16.4µM* | ? | ? | . | ?
Cc1ccc(CCNC(=O)Cn2c(-c3cccs3)cc3ccccc32)cc1 | 0.9% | . | . | . | . | .
